# The full ranking holds about 25,000 sequences; the median of “ln(normalized median fluorescence intensity)” is about 7.1, and the highest 2% start at about 10. Only a selection was taken, and the highest values are over-represented in it overall.
# Tested on: PfSIP2 AP2 domain 1 (GST-tagged)
# Assay: gcPBM binding intensity (ln(normalized median fluorescence intensity)); higher = stronger DNA binding
# Outline: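 Binding intensity values are the highest Masliner-normalised natural-log median intensity among replicate spots of either probe orientation. The binding step lasted 1 h in 1× PBS with 1% milk, 0.2 mg/ml BSA, 0.5% salmon testes DNA and 0.03% Triton X-100, using GST-tagged P. falciparum DNA-binding domains expressed in E. coli on an Agilent 4 × 180k array of primer-extended double-stranded 36-bp intergenic genomic probes plus negative controls. Alexa488 anti-GST antibody and a 488 nm scan detected bound protein.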
row,Sequence,gcPBM binding intensity (ln)
1,AATTTTGGAACGTGCACACATATGTAATATATATAT [CACACA_site3067],10.1
2,TGTATGTATAATTGAGTGCACAGAAAAAAAAAAGAA,10.5
3,TGCTTTTCTTTTTGCACACTTATGCATATATATATA [CACACA_site2583],9.5
4,TTGAAAAATCAGCACACACACAAATACATACATATT [CACACA_site7505],7.03
5,TATATTATTAATTAAGCACACATTATTTTTATAATA [CACACA_site3982],6.89
6,ATATATAAAAATTAGGTGCATTAAATTAAAATATAT,10.3
7,AAAAGTATATATTCAGTGCATAGTCTTTAAATATAA [GTGCAC_site9522],8.15
8,TGTGCGGAAATAAGTGCACACATAGATATCTGTATT [CACACA_site5935],10.9
9,TATGTATGTGCTTGTGCGCACCGATAATATAGCCAA,9.96
10,CAAAACAAAGTTGCCGCACACAGATACGCACCCAAG [CACACA_site3455],11.9
11,TGTATAATATTTGGTGCACACAAATTAACAACTGTT [CACACA_site9245],11.4
12,GAAAAATTAAAAATAACACACACATATATATATTTA [CACACA_site8896],6.98
13,TTTTTTTTTTTGTGGGTGCGTTTATAAAAACAGGAA,11.1
14,TATATATTAATATTTACACACATGCGCACCCATAAA [CACACA_site2410],12.1
15,AAAATACGAATATAAACATGCACCATATAGAACAAA [TGCATGCA_site925],10.7
16,GTCTAAAAATAAAAAGTGCATTTGTTTAATATTTTG,9.52
17,AATACATATTCAAAGGTGCAAAATAAAAATATACAT [GTGCAC_site9743],11
18,TTATCATTTGCCATTGTGCACTTATATGCTCACATT,10.2
19,TTATATTTATATTTATGTACATATTTTGTGTGAAAA [XGTACX_site2367],7.27
20,AAAGAATTTGCATATACACACAAAAAAATAAATACA [CACACA_site4373],7.03
21,AAGAAAATATATTCACATGAAGAATTAAAATAAAAC [TGCATGCA_negctrl_site119],7.14
22,TTTTTATTAATAGATATAAATATATAATATGAATGT [TGCATGCA_negctrl_site309],7.04
23,ATTCTATAGAAACACACACACATGCATGCACCTATA [CACACA_site107],11.7
24,TATTTAAAATAATGTGCAAAAGAATAAATAAATAAA [TGCATGCA_negctrl_site194],7.23

row,Sequence,gcPBM binding intensity (ln)
1,TCACATTTTGGACACGTGCACATATATTTGATACAT,8.43
2,TACATATATATTTGTTCACACACACCCAAAAAAAAA [CACACA_site8788],7.01
3,TAATTAATTTACATTTTAATTTTATACAAAATTTAT [CACACA_negctrl_site830],6.7
4,TAAAAAATTAATAAAGTGCATAAATATTACAATATT,8.14
5,ACATTAACATTGTTGGTGCAAAATTAATATGTTTTT [GTGCAC_site9673],9.77
6,TAATATATATATATGGTGCATTTAATTTATATATAA,10.8
7,ATTTATTTATCTAGCTATTCACCATTTTCTTTTGTT [CACACA_negctrl_site1259],6.61
8,GGTAGAAAATCAGTTAAACACACACCGAAAAAAAAA [CACACA_site8934],7.24
9,AGGTATATATTACAAGTGCACTGTAAAATTAAAATT,10.7
10,TAAATTGAGTATATTACACACATATAAATATATTAT [CACACA_site4027],6.88
11,CGATTTTTTAAGTTTGTGCACTTAAAAACTATAACA,9.78
12,TAGTTAACAAATAATGCACACAAATGGATAAAATTA [CACACA_site9240],7.83
13,CCTTTCCTTTTATAAGTGCATATAACAAATGTATAC [GTGCAC_site9872],8.88
14,GGAAAATACATTCCAGTGCATTAATTTATTCAACGT,8.59
15,ACATGTTCATAATTTTGTACATATTTTTATGAACAT [XGTACX_site3976],7.12
16,CACCCGCACGTATTTGCACACATTGCCACGTAATTA [CACACA_site5786],7.76
17,CACCCCCACAGACACACACACACACCGATATATATA [CACACA_site8010],7.89
18,TCAATATATATAAGAAGTACATGTGAATGAAAAAAA [XGTACX_site1674],7.14
19,TTTTTATAATAAAAAAATATAACTATATTAAGCCAC [CACACA_negctrl_site555],7.1
20,TATTTCAAAATATGGGTGCAGTTCTTCATGATATAT [GTGCAC_site9658],10.7
21,TTAAAAAAATATAATACACACCAAAAATATGCACAT [CACACA_site5209],9.27
22,ATGGGGAATAATGAATGTACACAAATAAAAAGTTGG [XGTACX_site4015],7.13
23,TTTTGTTATTTTTTAGTGCATATAAAGGTTGTTAAG,8.64
24,TATATACATATATGCACACAAAAAAATATATATTTT [CACACA_site1729],7.3

row,Sequence,gcPBM binding intensity (ln)
1,AAATATTACATTTGTTAAATAATATGTTATACATAA [XGTACX_negctrl_site484],6.96
2,ATCTATTTCTATTGTTGTACTTATTTTTCATTGTTT [XGTACX_site6942],7.27
3,TTAACAAAATTTCCGTGTACGTAAATAAGAACATAG [XGTACX_site7200],7.25
4,TGTCAATCATATAAATGTACATTTTAAATGAGGTGT [XGTACX_site7391],7.36
5,TTGTTCTTATTTCATTTTTATATGATATTTCATTAT [CACACA_negctrl_site1619],7.17
6,TTTATTTTTAACAGTGCACACATAACTTAATTATAT [CACACA_site8681],10.5
7,TATTAAAAATGTTAAGTGCAAAAATAAAAATTGTGG [GTGCAC_site9854],7.71
8,ATTGTGCACTTATATGCACACATTTTAGTTTTTTTT [CACACA_site2028],10.6
9,ATCTTAACTCTATGCACACATAAAAGTATATAAATA [CACACA_site2256],7.7
10,TATATGTATGTTTGTGTGCACACATAAATATTATAT,8.48
11,TATATATATACTTAATGTACATATATATATATATAT [XGTACX_site3102],9.75
12,TTTATATACACACAGAAGAACAGAAATATTATATAT [TGCATGCA_negctrl_site483],7.2
13,ATTTTATATACAAAATGTACATATTTATTATATATG [XGTACX_site6732],6.99
14,ATAACATACATAACAACACACAATATTTATAGGTAT [CACACA_site6243],7.12
15,TTTATGAAACAGTGCACACATAAAAATAAATACATA [CACACA_site5631],11.2
16,CATGCCGTTAAATTATGTACTTATTATTTTAATATG [XGTACX_site4209],7.03
17,ATATATATTATCATTGTGCACTTATTTATATACCTT,10.5
18,AATAAATAAATATATATATATATATAATATCATAAA [CACACA_negctrl_site337],7.29
19,TTTTTTTTTTTTGGATGTACTTAATGAAAATGTTAC [XGTACX_site8980],7.36
20,TGTATATTTTAGTGATGTACTAATATTATTACTAAT [XGTACX_site3952],6.99
21,ATAATGAAAACAAGCACACATACATAAAATAAAATA [CACACA_site3257],7.04
22,ATAGGACCTATGTGCCCATGGGTACATTAAAAAAAA [CACACA_negctrl_site1465],6.83
23,TTTATATTAATTGATGTGCACTGAAATATTTGTCCA [GTGCAC_site9655],10.2
24,ATATATTTTTTTTCTTCACACACATGAATTATATAT [CACACA_site9053],7.45

row,Sequence,gcPBM binding intensity (ln)
1,AATTTCTTTTTCGATATACACACTGTATGTGTCTAA [CACACA_site3975],6.94
2,ATATATATATATCACCGTACTTATATAATAACATGA [XGTACX_site4398],9.36
3,TTTTTGTTCTATATGGTGCATGTTTATATTCGTATT,10.3
4,ATATTTTTATTTTCTTTACACACCACATAATTTTTT [CACACA_site4060],7.09
5,AAAATTAAAAAAATAAATACATTATATAATTAAAAA [CACACA_negctrl_site1426],6.77
6,AATATACATAACAAGGTGCAAAAAATATTGTTCATA [GTGCAC_site9499],10.9
7,ATGTAGATAAAACGTGTGCACATGTTTTTTGTTATT,8.7
8,TATATATATATATATGTGCACTGAAAGAATTATACA [GTGCAC_site9586],10.3
9,AAAAAATTATAAAAGTGTACATATATATATATATAT [XGTACX_site154],9.3
10,GAAATAAAAAGAAATGCATGTAATTTTTTTTTTTTT [TGCATGCA_site928],6.71
11,ATTTTCTTTCTATGCACACGCACGTATTTGCACCCA [CACACA_site3350],11.9
12,TATTATATATTAAATGCATGTAAAAATAATATTAAA [TGCATGCA_site643],7.02
13,TAATAAATGTTATTAGTGCATAATAGATAATATATT,8.29
14,GAAATTTCCCATATTACACACATACTATGATATATA [CACACA_site5987],7.12
15,TGTAATATATGTATTGCACACCTATAACCATTATTT [CACACA_site8422],7.17
16,AGGAAAAACTTGAATGCATGCGCACATTCTAGTTTG [TGCATGCA_site776],6.99
17,AAAATGGTTTATAAATGTACATATATTATATATAAC [XGTACX_site7959],7.03
18,TTTTTTTTCAATGGTTGTACAAAGTAAAACAACAAA [XGTACX_site1582],7.2
19,CGAAATCATATGTACACACACATATATATATATATA [CACACA_site2151],9.32
20,ATAATATTTAGGTGTGCACACAAACATACATATATA [CACACA_site9120],8.81
21,CGCACCCACAGACACACACACACATATATATATATA [CACACA_site2202],9.47
